Screen size: about 350,000 compounds; about 31,000 (8.9%) were called active. Not shown: some 15% with an inconclusive outcome. Only a selection was taken, and actives are over-represented in it overall. A number with no mark means an inactive call. Calls come from the whole dose curve; as a rule, active = well fitted inhibition curve with a large enough effect; inconclusive = small, poorly fitted or top-dose-only effect; inactive = no such curve, though single readings can be large or run the other way.
Target: Histone-lysine N-methyltransferase EHMT2 (Homo sapiens) (UniProt Q96KQ7)
Test: qHTS Assay for Inhibitors of Histone Lysine Methyltransferase G9a; note: nearly all actives have a fitted effect of over 75% in size
Details: G9a H3K9 monomethylation, AlphaScreen, 2 h; series mostly up to 59 µM; activity, negative = inhibition: at the top concentration
Description: Methylated lysines, on the N-terminal tails of histone proteins serve as epigenetic markers to recruit factors that can then modify local chromatin structure to lead to functional consequences. G9a and other members of the SUV39 family of the SET domain-containing superfamily of histone lysine methyltransferases (HMT) have been identified to specifically methylate Lys9 of histone H3 (H3K9). G9a catalyzes the mono- and di-methylation of H3K9 in mammalian euchromatic regions, where the resulting H3K9me2 is indicative of transcriptional repression. […] The inhibition of G9a will result in transcriptional activation and work synergistically with DNA methyltransferase and histone deacetylase inhibitors, to kill cancer cells. This qHTS assay for identification of G9a inhibitors is a chemiluminescence based AlphaScreen (PerkinElmer). Methylation of biotinylated-histone peptide is measured through specific antibody-based detection, in conjunction with streptavidin-coated donor and anti-IgG antibody-coated acceptor beads. The method is particularly well suited for detection of inhibitors acting by the desired histone peptide competitive mechanism and is applicable to testing other HMTs. Although AlphaScreen has significant advantages with its utility in a variety of epigenetic target assays, the primary screening data provided in this deposition should be used with caution due to the prevalence of screening artifacts. An AlphaScreen counterscreen is highly recommended to be run against any putative actives to eliminate non specific artifacts. Alternatively, one can use other AlphaScreen assays in PubChem to filter out promiscuous hits. Quinn et al. A chemiluminescence-based method for identification of histone lysine methyltransferase inhibitors. Mol Biosyst 6(5): 782-8. 2010. PMID: 20567762 [2] Baell,Holloway. New substructure filters for removal of pan assay interference compounds (PAINS) from screening libraries and for their exclusion in bioassays. J Med Chem. 53(7):2719-40. 2010. PMID: 20131845 NIH Molecular Libraries Probe Production Network [MLPCN] NIH Chemical Genomics Center [NCGC] Structural Genomics Consortium (SGC) NIH Grant: 5U54 MH084681-02
To each well of a 1,536w plate, 2ul of HMT enzyme (final 20nM) were added, using a nanoliter dispenser. The G9a- and GLP-inhibitor BIX-01294 (CID: 25150857) are used as an intraplate control, with a 16-point titration in duplicate. A Kalypsys pin-tool transferred 23nl of library compound solution in DMSO to each well. Following a 15 min incubation of enzyme with compounds at room temperature, 1ul mixture of b-H3K9 peptide substrate (final 500nM) and SAM cofactor (final 20uM) were added. Reactions were allowed to proceed at room temperature for 2 hours. Methylated b-H3K9 peptide product was detected with 0.5 ug/mL rabbit polyclonal anti-monomethyl histone H3K9 antibody (Abcam Inc., Cambridge, MA) and 20 ug/mL each streptavidin-coated donor and anti-rabbit IgG acceptor AlphaScreen beads. Antibody and beads were added in a 1ul dispense, for a final volume of 4ul, and plates were incubated, protected from the light, for 10 min at room temperature. Microplates were then read on an EnVision multilabel plate reader using the 1,536 plate HTS AlphaScreen aperture (excitation time 80 ms, measurement time 240 ms).
% is set by controls: 0 for no effect and ±100 for the full control effect; potency is the fitted concentration of half-maximal effect.

Sequence of Histone-lysine N-methyltransferase EHMT2 (Homo sapiens) (Q96KQ7 913-1193 limits assumed): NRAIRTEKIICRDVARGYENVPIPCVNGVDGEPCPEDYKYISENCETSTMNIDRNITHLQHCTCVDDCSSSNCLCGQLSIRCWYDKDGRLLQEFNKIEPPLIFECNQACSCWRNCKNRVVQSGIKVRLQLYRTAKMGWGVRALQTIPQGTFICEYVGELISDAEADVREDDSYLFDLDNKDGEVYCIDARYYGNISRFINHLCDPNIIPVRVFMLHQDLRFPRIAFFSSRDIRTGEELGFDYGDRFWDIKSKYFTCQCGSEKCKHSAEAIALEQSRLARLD

SMILES	activity, negative = inhibition	Potency
Cc1ccc2nc3c(cc(C(=O)NC4CCCCC4)c(=N)n3C(C)C)c(=O)n2c1	3.7%	–
O=C1C(Cc2ccc(O)cc2)NC(=S)N1Cc1ccccc1 (stereo unspecified)	4.15% [at 102 µM]	–
NC(N)=N/N=C/c1ccc(OCc2ccc(Cl)cc2Cl)cc1	–	50.1 µM (active)
CCc1ccc(-n2nc(C)c3c(C)cc(=O)n(CC(=O)Nc4ccc(F)cc4C)c32)cc1	13.4%	–
Cc1cccc(C(=O)Nc2ccc(-c3nc4ccccc4s3)c(C)c2)c1	10.3%	–
CCN(CC)C(=O)c1nc[nH]c1C(=O)N(C)Cc1ccccc1	-4.89% [at 2.33 µM]	–
CCOc1ccc(CN2CCCN(C)CC2)cc1	–	10 µM (active)
O=C(CSc1ccc(-c2ccccn2)nn1)Nc1ccccc1	-8.09% [at 102 µM]	–
Cc1nn(C)c(C)c1NS(=O)(=O)c1ccc(OC(F)(F)F)cc1	-1.93% [at 102 µM]	–
CCOc1ccc(N2C(=O)/C(=C/c3ccc(C)o3)N(C)C2=S)cc1	–	3.55 µM (active)
Cc1ccc(Nc2ccc3cc(S(=O)(=O)N4CCCCC4)ccc3n2)cc1F	1.39%	–
CCCCN(C(=O)C1CCC1)c1c(N)n(Cc2ccccc2)c(=O)[nH]c1=O	-8.06% [at 12.7 µM]	–
COc1cc(/C=N/O)cc(Br)c1OS(=O)(=O)c1ccc(C)cc1	-31.7%	–
c1ccc(C2=Nc3cccc4cccc(c34)N2)cc1	–	8.91 µM (active)
NC(=S)N/N=C/c1ccc([N+](=O)[O-])cc1	1.02% [at 102 µM]	–
COc1ccc(CCNc2ncnc3c2nnn3Cc2ccccc2)cc1	5.34% [at 102 µM]	–
Cc1cccc(OCc2nnc(SCn3nnc4ccccc4c3=O)o2)c1	2.43%	–
CCS(=O)(=O)N1CCC(n2c(C)nc3cccnc32)CC1	7.57%	–
CC(NS(=O)(=O)c1ccc(Cl)cc1)C(=O)Nc1ccc2c(c1)OCCO2 (stereo unspecified)	15.8% [at 102 µM]	–
CNC(=O)C1CC(=O)N(c2ccc(OCC(=O)Nc3ccccc3C)cc2)C1 (stereo unspecified)	-6.25% [at 102 µM]	–
O=[N+]([O-])c1cc(C(F)(F)F)ccc1NCCc1ccncc1	21.9% [at 102 µM]	–
CCOc1cccc2cc(C(=O)OCC(=O)Nc3c(C)cccc3CC)c(=O)oc12	–	44.7 µM (active)
Cc1ccc(Cn2c(=O)n(Cc3nc(-c4ccccc4)no3)c(=O)c3cc4c(cc32)OCO4)cc1	-6.65%	–

SMILES	activity, negative = inhibition	Potency
FC(F)(F)c1ccc(-n2cn[nH]c2=S)cc1	–	8.91 µM (active)
COc1ccc(-n2ccn(CC(=O)Nc3ccc(C)c(C)c3)c(=O)c2=O)cc1OC	-34.1%	–
Cc1ccc(S(=O)(=O)N2CCCC(C(=O)N3CCN(C)CC3)C2)cc1 (stereo unspecified)	–	10 µM (active)
COc1cccc(/C=C2\SC(=N)N(c3ccc(F)cc3)C2=O)c1	10.2%	–
CCCn1c(=O)c(C(=O)Nc2cc(C)ccn2)c(O)c2ccccc21	-5.46% [at 0.501 µM]	–
COc1ccc(C2CC(=O)N(Cc3ccccc3C)c3c2c(C)nn3-c2nc(C)cc(C)n2)c(OC)c1 (stereo unspecified)	-2.3%	–
Cc1ccc(OCC(=O)NCCCNC(=O)c2ccco2)cc1C	21% [at 102 µM]	–
Cc1ccc(Cl)cc1NC(=O)NC1COc2ccccc2C1 (stereo unspecified)	0.91%	–
CCCCN(C)CCCNC(=O)c1cc(-c2cccs2)nc2ccccc12	-36.5% [at 102 µM]	–
CC(C)(COC(=O)Nc1ccccc1)COC(=O)Nc1ccccc1	-24.1% [at 2.33 µM]	–
O=C(CCc1nnc(Cc2ccc3c(c2)OCO3)o1)NCCc1ccccc1Cl	27.8% [at 0.501 µM]	–
Cc1cc(C)c[n+](-c2nc3ccccc3nc2[N-]S(=O)(=O)c2cccs2)c1	17.1%	–
O=[N+]([O-])c1cc([N+](=O)[O-])c(Oc2cc(F)cc(F)c2F)cc1NN1CCCCC1	–	15.8 µM (active)
CCN(CC)c1ccc(NC(=O)C2CCC(CNc3c(N4CCCC4)c(=O)c3=O)CC2)c(C)c1 (stereo unspecified)	–	39.8 µM (active)
COc1ccc(S(=O)(=O)N2CCOCC2)cc1NC(=O)c1ccc(OCC(C)C)c(OC)c1	22.9% [at 2.33 µM]	–
CCCCc1ccc(NS(=O)(=O)c2cccc(C(=O)N3CCCN(C)CC3)c2)cc1	18.4%	–
COc1cc(Cl)c(C)cc1Nc1nnc(-n2nc(C)cc2C)c2ccccc12	28%	–
CN(C)S(=O)(=O)c1cc(NC(=O)CN2C(=O)NC3(CCCc4ccccc43)C2=O)ccc1Cl (stereo unspecified)	-7.78%	–
COc1ccccc1CCNC(=O)C(=O)NCCC1CCCCN1S(=O)(=O)c1cccs1 (stereo unspecified)	-9.04% [at 102 µM]	–
COc1ccc(Nc2ncc(C(=O)Nc3cc(C)ccc3OC)c3ccccc23)cc1	-0.322%	–
CC(C(=O)Nc1ccc(S(=O)(=O)N2CCCC2)cc1)N(C)Cc1ccc(F)cc1 (stereo unspecified)	2.24% [at 2.33 µM]	–
COc1cccc(N2CC(NS(=O)(=O)c3ccc(Cl)cc3)CC2=O)c1 (stereo unspecified)	-30.1% [at 102 µM]	–
CCOC(=O)c1sc(NC(=O)CSc2nc3c(c(=O)n2-c2ccccc2)SCC3)c(C(=O)OCC)c1C	12.9% [at 102 µM]	–

Source: PubChem BioAssay AID504332 (National Center for Advancing Translational Sciences (NCATS), 2011)
